The list is not random: actives were taken first. Their share in the collection is about 9.5%.
Pf growth 96h: P. falciparum growth inhibition at 96 hours; 6.9% of 320,000 active; Potency, µM (titrated, usually from 28.7 µM), for inactives: top-dose activity change, negative = inhibition, usual class: inhibitors; AID 504834; P. falciparum luciferase reporter growth, 96 h; further: on the % scale 0 is the no-effect control and ±100 the full control effect
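96 h incubation, 37 C, 5% CO2, of luciferase-reporter P. falciparum-infected RBCs (2% hematocrit, 0.05% parasitemia final) with test compounds; endpoint luminescence.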
NS1 inh: blocks influenza NS1 protein function; 0.4% of 270,000 active; Potency, µM (series often up to 46.1 µM), for inactives: at the top dose activity, positive = more growth; calls by dose curve; further: actives are rising curves; nearly all actives have a fitted effect of over 50% in size
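Growth recovery, yeast-based: influenza A NS1 expressed in S. cerevisiae causes slow growth, and suppressors are detected by OD600. The parent strain without NS1 is used as positive control.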
SARS PLpro yeast: inhibitors of SARS-CoV papain-like protease in yeast. 0.19% of 330,000 active. Potency, µM (doses to about 32.9 µM), for the others: at the top dose activity, positive = growth rescue, actives largely listed as activators. S. cerevisiae expressing SARS-CoV PLpro, growth rescue; calls by dose curve; further: 0% is about no effect; nearly all actives have a fitted effect of over 55% in size
Pf growth 48h: P. falciparum growth inhibition at 48 hours (one generation). 5.9% of 310,000 active. P. falciparum luciferase growth in erythrocytes, 48 h. Potency, µM (series often up to 28.7 µM), for the others: top-dose activity change, negative = inhibition, usual class: inhibitors. AID 504832; further: on the % scale 0 is the no-effect control and ±100 the full control effect
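Growth was read as firefly luciferase luminescence after a 48 h, 37 C, 5% CO2 exposure of compounds to reporter-bearing P. falciparum cultures (0.1% parasitemia, 2% hematocrit final) in Albumax-supplemented RPMI 1640.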
RE007 growth inh: less growth of the S. pombe RE007 Vpr strain. Potency, µM (highest dose often 92.2 µM), without a hit: top-dose activity change, negative = less growth, hits mostly inhibitors. S. pombe RE007 Vpr strain, BacTiter-Glo ATP luminescence, 24 h. AID 651644. 0.21% of 360,000 active; active means well fitted falling curve with a large enough effect; inconclusive means small, poorly fitted or top-dose-only effect; inactive means no such curve, though single readings can be large or run the other way; further: on the % scale 0 is the no-effect control and ±100 the full control effect; nearly all actives have a fitted effect of over 50% in size
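Fission yeast strain RE007, carrying one chromosomally integrated HIV-1 vpr copy, was seeded at OD 0.01 in PMG+AL medium with 23 nL pinned compound. After 24 h at 30 °C and 99% humidity, viability was read by BacTiter-Glo luminescence.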
The depositor's hits bear a star; [ ] = remark or other dose. Unless noted, the call rests on the fitted dose curve; in most records, active means well fitted inhibition curve with a large enough effect; inconclusive means small, poorly fitted or top-dose-only effect, or another doubt; inactive means no such curve, though single readings can be large or run the other way. Potency means the concentration at half of the fitted maximal effect.

Cc1c(-c2ccccc2)c(-c2ccc(OCCN(C)C)cc2)n2ccccc12 was read as RE007 growth inh -9%.
`Cc1ccc(C)c(C(=O)Nc2nc3ccccc3[nH]2)c1` gave Pf growth 96h 53%, NS1 inh -4%, SARS PLpro yeast -1%, Pf growth 48h 43% and RE007 growth inh 0%.
For Cc1ccc(NC(=O)CSc2nc(O)cc(=O)n2-c2ccc(C)cc2)cc1 the results were Pf growth 96h inconclusive, NS1 inh 18%, SARS PLpro yeast 0%, Pf growth 48h 13µM* and RE007 growth inh 0%.
O=C(C1Cc2ccccc2CN1C(=O)c1ccccc1)N1CCN(c2ccccc2)CC1 (stereo unspecified) was read as Pf growth 96h 4.1µM*, NS1 inh -1%, SARS PLpro yeast -1%, Pf growth 48h inconclusive and RE007 growth inh -23%.
Clc1ccc(CNc2ncccn2)cc1 was read as Pf growth 96h 68%, NS1 inh 2%, SARS PLpro yeast 1%, Pf growth 48h 15%[0.00184 µM] and RE007 growth inh 7%.
Cc1ccc(CN(C)C(=O)c2cc(COc3ccc(F)cc3Cl)on2)o1 was read as Pf growth 96h 25%, NS1 inh -1%, SARS PLpro yeast -3%, Pf growth 48h 0.093µM* and RE007 growth inh -22%.
For NNC(=O)CCN(Cc1ccco1)S(=O)(=O)c1ccc(Cl)cc1 the results were Pf growth 96h inconclusive, NS1 inh 8%, SARS PLpro yeast 0%, Pf growth 48h inconclusive and RE007 growth inh -11%.
COc1ccc(C(CCN2CCCCC2)c2c(OC)cc(OC)c3c(-c4ccccc4)cc(=O)oc23)cc1 (stereo unspecified) was read as Pf growth 96h 9.3µM*, NS1 inh 2%, SARS PLpro yeast 0%, Pf growth 48h 10µM* and RE007 growth inh 3%.
For COc1ccc(C(=O)/C=C/c2ccccc2)c(OC)c1 the results were Pf growth 96h inconclusive, NS1 inh -8%, SARS PLpro yeast -5%, Pf growth 48h -63% and RE007 growth inh -14%.
For CCC(=O)OCC(=O)[C@@]1(OC(=O)CC)[C@H](C)C[C@@H]2[C@@H]3[C@H]([C@@H](O)C[C@@]21C)[C@]1(C)C=CC(=O)C=C1C[C@@H]3Cl the results were Pf growth 96h 4.1µM* and Pf growth 48h 2.6µM*.
CC(C)(C)CN1C(=O)C(=O)NC[C@@H]1CCCCN was read as RE007 growth inh 0%.
Screening COc1ccccc1NC(=S)N(CCCN1CCOCC1)Cc1cccs1 returned Pf growth 96h 34%, SARS PLpro yeast 3%, Pf growth 48h inconclusive and RE007 growth inh -9%.
`Fc1ccc(C(c2ccc(F)cc2)N2CCN(C/C=C/c3ccccc3)CC2)cc1` gave Pf growth 96h inconclusive, NS1 inh -1%, SARS PLpro yeast -44%, Pf growth 48h 13µM* and RE007 growth inh 2%[18.4 µM].
C=CCNC(=O)c1ccc(OC2CCN(S(=O)(=O)N(C)C)CC2)cc1 was read as Pf growth 96h 0%, NS1 inh -2%, SARS PLpro yeast -1%, Pf growth 48h -9% and RE007 growth inh 22%.
O=c1[nH]c(-c2ccccc2)nn1-c1ccc(Br)cc1Br was read as Pf growth 96h -17%, NS1 inh 8%, SARS PLpro yeast 8%, Pf growth 48h 53% and RE007 growth inh 12%.
For CCC(C(=O)NC1CCCCC1)n1c(SCc2ccccc2F)nc2ccncc21 (stereo unspecified) the results were Pf growth 96h 8.3µM*, NS1 inh 20%, SARS PLpro yeast 2%, Pf growth 48h -10% and RE007 growth inh -3%.
CNc1c(NC(=O)c2ccc3c(c2)OCO3)c(=O)oc2ccccc12 was read as Pf growth 96h -5%, NS1 inh -4%, SARS PLpro yeast 2%, Pf growth 48h -3% and RE007 growth inh 9%.

Assay outcomes from PubChem BioAssay.
